The values below come from PubChem BioAssay (NCATS).

Records with an inconclusive call do not appear. A call without a number means that no potency is given here. The source made the active and inactive calls. Calls come from the whole dose curve.
Potency is the fitted concentration of half-maximal effect.

The assay is described as follows: Cytotoxicity counterscreen for inhibitors of SARS-CoV-2 cell entry (AID 1645845). Note: nearly all actives have a fitted effect of over 50% in size. Particulars: cell viability (SARS-CoV-2 entry assay cells); series mostly up to 57.1 µM. In short, it runs like this: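 After a 15 min room-temperature ATPLite 1step step, luminescence reflected ATP remaining in HEK293-ACE2 cells exposed to compound for 1 h plus 48 h at 37 C, with percent activity set by cell and no-cell controls.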
For `Nc1cc(C(F)(F)F)c(-c2nc(N3CCOCC3)nc(N3CCOCC3)n2)cn1`, the Potency was 10 µM (active). In the case of `COc1cc(OC)cc(N(CCNC(C)C)c2ccc3ncc(-c4cnn(C)c4)nc3c2)c1` it was “inactive”. In the case of `CCN1C(=O)CNc2ncc(-c3ccc(-c4ncn[nH]4)nc3C)nc21` it was 22.4 µM (active); in that of `CCN1C(=O)N2Cc3cc(OC)cc(OC)c3[C@@H](C)C=C2C12CCN(Cc1cc(C)cc(C)c1)CC2`, “inactive”. In the case of `CN1CCN(c2ccc(-c3cccc(CN4CCOCC4)c3)cc2NC(=O)c2c[nH]c(=O)cc2C(F)(F)F)CC1` it was “inactive”; in that of `CC(C)NC(=O)N1CC[C@H](N=C2Nc3cc(F)ccc3N(CC(F)F)c3ccc(Cl)cc32)C1`, “inactive”; in that of `CC1(C)CN(C(=O)c2ccc(-c3cccc4nc(NC(=O)C5CC5)nn34)cc2)C1`, “inactive”. Turning to `CN(Cc1ccccc1)C(=O)c1ccc(S(=O)(=O)Nc2ccccc2)cc1`, the Potency entry is “inactive”. `CC/C(=C(/c1ccc(/C=C/C(=O)O)cc1)c1ccc2[nH]ncc2c1)c1ccc(F)cc1Cl`: the Potency result is “inactive”. In the case of `Cn1cc(-c2cc(Oc3cc(F)c(NC(=O)C4(C(=O)Nc5ccccc5)CC4)cc3F)ccn2)cn1` it was “inactive”; in that of `O=C1OC2(CCC(C(=O)Nc3ccn(-c4ccccc4F)n3)CC2)c2cnccc21` (stereo not given), “inactive”. On to `Cc1ccc(C(=O)Nc2ccc(CN3CCN(C)CC3)c(C(F)(F)F)c2)cc1C#Cc1cnc2[nH]ncc2c1`, for which the Potency was 31.6 µM (active). Under `Cc1cc(F)c(C(=O)Nc2cccc(-c3nncn3C(C)C)n2)cc1-n1cnc(C2CC2)c1` stands 31.6 µM (active); under `CC(=O)N[C@H]1CSSC[C@@H](C(N)=O)NC(=O)[C@H](C(C)C)NC(=O)[C@H](C)NC(=O)[C@H](Cc2cnc[nH]2)NC1=O`, “inactive”; under `C=C[C@H]1CN2CCC1C[C@@H]2C(O)c1ccnc2ccc(OC)cc12` (stereo not given in full), “inactive”. In the case of `CC(=O)N1c2ccc(-c3ccc(C(=O)O)cc3)cc2[C@H](Nc2ccc(Cl)cc2)C[C@@H]1C` it was “inactive”. In the case of `CN(C)C/C=C/C(=O)Nc1cc2c(Nc3ccc(F)c(Cl)c3)ncnc2cc1O[C@H]1CCOC1` it was “inactive”. As for `O=C(NNc1ccccc1)c1ccncc1`, the Potency result was “inactive”. In the case of `NC[C@@](O)(c1ccc(Cl)cc1)c1ccc(-c2cn[nH]c2)cc1` it was 28.2 µM (active); in that of `Cc1nnn(C)c1-c1cnc2c3ccc(C(C)(C)O)cc3n([C@H](c3ccccc3)C3CCOCC3)c2c1`, “inactive”.

Consider `NS(=O)(=O)c1ccc(NC(=S)N2CCN(C/C=C/c3ccccc3)CC2)cc1`, for which the Potency result was “inactive”. In the case of `N#Cc1ccnc(N2C(=O)CC[C@H]2C(=O)N(c2cncc(F)c2)[C@H](C(=O)NC2CC(F)(F)C2)c2ccccc2Cl)c1` it was “inactive”; in that of `CCS(=O)(=O)N1CCN(c2ccc(Nc3ncc(C(N)=O)c(NC4CC4)n3)cc2)CC1`, 25.1 µM (active); in that of `CNCCN(C)Cc1cn[nH]c1-c1ccc(OC2CC(OCCC3CCOCC3)C2)cc1` (stereo not given), “inactive”. For the molecule `CNC(=O)[C@@H](NC(=O)[C@H](CC(C)C)[C@H](O)C(=O)NO)C(C)(C)C`, the Potency result is “inactive”. Under `O=C(O)c1ccc(O)c2ncccc12` stands “inactive”; under `O=C(O)CNC(=O)c1nc(Cl)c2ccccc2c1O`, “inactive”. Under `CCCC(CCC)C(=O)Nc1ccn([C@@H]2O[C@H](CO)[C@@H](O)C2(F)F)c(=O)n1` stands “inactive”; under `COc1cc(N2CCN(C)CC2)ccc1Nc1ncc2c(n1)N(C)c1ccccc1C(=O)N2C`, “inactive”. In the case of `NC1CCCN(c2c(/C=C3\SC(=O)NC3=O)cccc2-c2ccccc2)C1` (stereo not given) it was “inactive”; in that of `CCC[C@H](NC(=O)/C(C#N)=C/c1cccc(Br)n1)c1ccccc1`, 20 µM (active). Consider `O=C(NO)C1(CS(=O)(=O)c2ccc(Oc3ccc(Cl)cc3)cc2)CCOCC1`, for which the Potency entry was “inactive”. In the case of `CNC(=O)c1ccccc1Nc1nc(Nc2ccc3c(c2OC)CCC[C@@H](N2CCN(CCO)CC2)C3)ncc1Cl` it was “inactive”; in that of `O=C(Nc1ccc(OC(F)(F)Cl)cc1)c1cnc(N2CC[C@@H](O)C2)c(-c2ccn[nH]2)c1`, “inactive”.

Consider `Cc1cc(C)cc(Oc2ccc(CNC(=O)[C@H](C)N)cc2C)c1`, for which the Potency result is “inactive”. Under `Cc1cccc(-c2[nH]ncc2-c2ccc(F)c(-c3cnn(CCO)c3)c2)n1` stands “inactive”.

`CN(C)N(C)C(=O)[C@@]1(Cc2ccccc2)CCCN(C(=O)[C@@H](Cc2c[nH]c3ccccc23)NC(=O)C(C)(C)N)C1`: the Potency result is “inactive”. For the molecule `NC(=S)N/N=C/c1ncccc1N`, the Potency result is “inactive”.

For the molecule `COc1cc2c(cc1OC(C)C)[C@H](c1ccc(Cl)cc1)N(c1ccc(N(C)CC3CCC(N4CCN(C)C(=O)C4)CC3)cc1)C(=O)C2` (stereo not given in full), the Potency result was “inactive”.

As for `C[C@H]1C[C@@H](n2c(Nc3ccc(OC(F)(F)F)cc3)nc3cc(CCC(=O)O)ccc32)CC(C)(C)C1`, the Potency result was “inactive”.
